Data: PubChem BioAssay (EPA / NIEHS)
Results filed as inconclusive are left out. Calls of active or inactive are those of the source. The calls were made as follows: active = hit-call score of the fitted dose curve at least 0.9, where 1 is the maximum; inconclusive = response in the unintended direction; inactive = score below 0.9.

Experiments:
[1] = LTEA_HepaRG_LDH_cytotoxicity: Cytotoxicity Assessment in the Life Technologies and Expression Analysis (LTEA) Assay (AID 2283563)
Method in brief: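 Cells were thawed and plated for 48 h. Medium was then replaced with serum-free induction medium. Chemicals (8 half-log points, maximum 100 uM, 0.5% DMSO) were added in duplicate for 48 h, after which spent medium was assayed for LDH.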

[2] = target: Cellular tumor antigen p53 (Homo sapiens) (UniProt P04637); assay: TOX21_p53_BLA_p2_ratio: Tox21 HCT-116 p53 Agonism Beta-lactamase Assay, Ratio, Phase 2 (AID 2283592)
Cellular tumor antigen p53 (Homo sapiens), sequence (P04637 whole entry, looked up): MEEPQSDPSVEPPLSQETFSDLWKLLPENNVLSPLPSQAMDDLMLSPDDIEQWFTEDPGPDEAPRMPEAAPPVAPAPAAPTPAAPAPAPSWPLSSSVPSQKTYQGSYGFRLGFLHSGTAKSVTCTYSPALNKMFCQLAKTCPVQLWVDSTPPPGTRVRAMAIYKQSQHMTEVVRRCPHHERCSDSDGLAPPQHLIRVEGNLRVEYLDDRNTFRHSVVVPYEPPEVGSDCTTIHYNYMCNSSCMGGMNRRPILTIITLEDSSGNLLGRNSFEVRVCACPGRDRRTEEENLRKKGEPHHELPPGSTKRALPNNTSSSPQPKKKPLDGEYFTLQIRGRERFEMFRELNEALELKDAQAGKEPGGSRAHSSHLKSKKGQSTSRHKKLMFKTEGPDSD
Method in brief: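 HCT116 p53-bla; 4000 cells/well; 5 h pre-incubation; cpd in DMSO, 217-fold dilution; 16 h 37C/5% CO2; CCF4-AM 2 h RT; Ex 405, Em 460/530 ratio; DMSO = baseline; positive fitting direction.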

[3] = target: Cellular tumor antigen p53 (Homo sapiens) (UniProt P04637); assay: TOX21_p53_BLA_p3_ratio: Tox21 HCT-116 p53 Agonism Beta-lactamase Assay, Ratio, Phase 3 (AID 2283596)
Method in brief: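 HCT116 p53-bla cells (4000/well) given compound in DMSO (217-fold dilution) after 5 h, incubated 16 h at 37C. CCF4-AM substrate 2 h at room temperature; 460/530 nm emission ratio, gain fitted against DMSO.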

[4] = TOX21_p53_BLA_p4_viability: Viability Assessment in the Tox21 HCT-116 p53 Agonism Beta-lactamase Assay, Phase 4 (AID 2283597);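 also: hits lower the luminescence signal meaning cytotoxicity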
Method in brief: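 Cells plated, 5 h pre-incubation; DMSO compounds pinned (217-fold dilution); 16 h, 37C/5% CO2; CCF4-AM 2 h RT; CellTiter-Glo 30 min RT; luminescence read.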

[5] = Tanguay_ZF_120hpf_MORT_legacy: (Legacy) Oregon State University Tanguay Lab 120 Hour Post-fertilization zebrafish Assay for Mortality (AID 2283633)
Method in brief: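 5D WT zebrafish, chorion removed 4 hpf; 1 embryo/well from 6 hpf; static exposure to 120 hpf, 28C, dark, sealed. Final DMSO 0.64%. Readout: binary mortality, brightfield, 24 + 120 hpf; DMSO as negative control.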

[6] = Tanguay_ZF_120hpf_YSE_legacy: (Legacy) Oregon State University Tanguay Lab 120 Hour Post-fertilization zebrafish Assay for Yolk Sac Edema (AID 2283634);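 as to AC50: actives raise the incidence of yolk sac edema above the DMSO baseline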
Method in brief: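 Dechorionate (pronase, 4 hpf) → place one 6 hpf embryo per well → static compound exposure, sealed and foil-covered, 28C, to 120 hpf → record yolk sac edema as present or absent. Final DMSO 0.64%.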

[7] = Tanguay_ZF_120hpf_AXIS_legacy: (Legacy) Oregon State University Tanguay Lab 120 Hour Post-fertilization zebrafish Assay for Body Axis Malformation (AID 2283635);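 as to AC50: potency for an increased fraction of larvae scored with body axis malformation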
Method in brief: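 Chorion is removed with pronase at 4 hpf, then single 6 hpf embryos are dosed (final DMSO 0.64%) and held statically at 28C in sealed, foil-covered plates. At 120 hpf body axis malformation is recorded as present or absent.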

[8] = Tanguay_ZF_120hpf_EYE_legacy: (Legacy) Oregon State University Tanguay Lab 120 Hour Post-fertilization zebrafish Assay for Eye Malformation (AID 2283636);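 also: binary presence or absence of eye malformation scored by brightfield in 120 hpf larvae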
Method in brief: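 Dechorionated Tropical 5D zebrafish embryos, one per well from 6 hpf, static exposure to 120 hpf at 28C, 0.64% DMSO. Eye malformation scored present/absent by brightfield; dead embryos not scored.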

[9] = Tanguay_ZF_120hpf_SNOU_legacy: (Legacy) Oregon State University Tanguay Lab 120 Hour Post-fertilization zebrafish Assay for Snout Malformation (AID 2283637)
Method in brief: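 Dechorionated tropical 5D wild-type zebrafish embryos exposed statically from 6 to 120 hpf at 28C, one per well, in 0.64% DMSO. Snout malformation scored as present/absent by brightfield at 120 hpf; dead embryos not scored.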

[10] = Tanguay_ZF_120hpf_JAW_legacy: (Legacy) Oregon State University Tanguay Lab 120 Hour Post-fertilization zebrafish Assay for Jaw Malformation (AID 2283638)
Method in brief: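 Steps: dechorionate 4 hpf embryos (pronase); plate 1/well at 6 hpf; add test chemical, 0.64% DMSO final; seal, cover, hold at 28C statically to 120 hpf; score jaw defect presence/absence microscopically. Dead embryos not scored.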

[11] = Tanguay_ZF_120hpf_OTIC_legacy: (Legacy) Oregon State University Tanguay Lab 120 Hour Post-fertilization zebrafish Assay for Otic Vesicle Malformation (AID 2283639)
Method in brief: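 Otic vesicle malformation is read as a yes/no morphology call at 120 hpf. Exposure is static at 28C with 0.64% (vol/vol) DMSO; embryos that die are excluded from non-mortality endpoints.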

[12] = Tanguay_ZF_120hpf_PE_legacy: (Legacy) Oregon State University Tanguay Lab 120 Hour Post-fertilization zebrafish Assay for Pericardial Edema (AID 2283640);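 as to AC50: potency for increased incidence of pericardial edema versus DMSO baseline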
Method in brief: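 Embryos from wild-type 5D adults were staged, then dosed in 0.64% DMSO. They were kept sealed in the dark at 28C until 120 hpf. Pericardial edema was then recorded as present or absent.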

[13] = Tanguay_ZF_120hpf_BRAI_legacy: (Legacy) Oregon State University Tanguay Lab 120 Hour Post-fertilization zebrafish Assay for Brain Malformation (AID 2283641)
Method in brief: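 Wild-type 5D larvae, static waterborne exposure to 120 hpf, 28C, 0.64% v/v DMSO. Brightfield scoring of brain defects, binary; dead embryos excluded. Positive ctrl 5uM trimethyltin chloride.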

[14] = Tanguay_ZF_120hpf_SOMI_legacy: (Legacy) Oregon State University Tanguay Lab 120 Hour Post-fertilization zebrafish Assay for Somite Malformation (AID 2283647)
Method in brief: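 Read-out: presence or absence of somite malformation in 120 hpf larvae, gain-of-signal relative to DMSO baseline. Embryos lacked chorion (pronase, 4 hpf) and were exposed statically from 6 hpf at 28C; dead larvae not scored.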

[15] = TOX21_p53_BLA_p2_viability: Viability Assessment in the Tox21 HCT-116 p53 Agonism Beta-lactamase Assay, Phase 2 (AID 2283591);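 also: compound exposure lasted 16 h at 37 °C; actives lower the ATP signal meaning cytotoxicity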
Method in brief: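 HCT116 p53-bla cells, 4000/well, dosed after 5 h plating (217-fold dilution of DMSO stocks) and incubated 16 h at 37C. Viability taken as cellular ATP by CellTiter-Glo luminescence after 30 min RT; signal loss marks cytotoxicity.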

[16] = TOX21_p53_BLA_p5_viability: Viability Assessment in the Tox21 HCT-116 p53 Agonism Beta-lactamase Assay, Phase 5 (AID 2283600)
Method in brief: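 4000 cells/well; 5 h pre-incubation; DMSO compounds pin-transferred, 217-fold dilution; 16 h, 37C/5% CO2; CCF4-AM 2 h RT; CellTiter-Glo 30 min RT; luminescence.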

[17] = TOX21_p53_BLA_p3_viability: Viability Assessment in the Tox21 HCT-116 p53 Agonism Beta-lactamase Assay, Phase 3 (AID 2283593);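 also: cells exposed to compound for 16 h before reading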
Method in brief: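 HCT116 cells, 4000/well, dosed 5 h after plating by pin transfer (217-fold dilution from DMSO stock) and incubated 16 h at 37C, 5% CO2. Viability read as ATP luminescence with CellTiter-Glo after 30 min at room temperature.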

[18] = target: Cellular tumor antigen p53 (Homo sapiens) (UniProt P04637); assay: TOX21_p53_BLA_p5_ratio: Tox21 HCT-116 p53 Agonism Beta-lactamase Assay, Ratio, Phase 5 (AID 2283599)
Method in brief: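 HCT-116 p53-bla cells (4000/well) plated 5 h, dosed with compound (217-fold DMSO dilution) for 16 h at 37 C; CCF4-AM substrate 2 h at room temperature. Activity is the 460/530 nm emission ratio (405 nm excitation), fitted in gain-of-signal direction versus DMSO.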

[19] = target: Cellular tumor antigen p53 (Homo sapiens) (UniProt P04637); assay: TOX21_p53_BLA_p4_ratio: Tox21 HCT-116 p53 Agonism Beta-lactamase Assay, Ratio, Phase 4 (AID 2283601)
Method in brief: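 HCT-116 p53 beta-lactamase reporter cells (4000/well) preincubated 5 h, then compound (217-fold dilution of DMSO stock) for 16 h at 37C. CCF4-AM substrate added 2 h at room temperature; 460/530 nm emission ratio fitted upward versus DMSO.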

Measured: AC50

CCCC(=NOCC)C1=C(O)CC(CC(C)SCC)CC1=O (centres undefined)
not listed: [15] | [16] | [17] | [18] | [19]
inactive: all other assays above

CS(=O)(=O)c1cc(C(F)(F)F)ccc1C(=O)c1cnoc1C1CC1
not listed: [2] | [3] | [13] | [17] | [18] | [19]
inactive: all other assays above

CCC(C)n1c(=O)[nH]c(C)c(Br)c1=O (centres undefined)
not listed: [3] | [4] | [7] | [10] | [17] | [18] | [19]
inactive: all other assays above

CC(C)=CC1C(C(=O)OCc2coc(Cc3ccccc3)c2)C1(C)C (centres undefined)
inactive: [1] | [5] | [6] | [7] | [8] | [9] | [10] | [11] | [12] | [13]

CCOc1cc(C(C)(C)C)ccc1C1COC(c2c(F)cccc2F)=N1 (centres undefined)
inactive: [1] | [5] | [6] | [7] | [8] | [9] | [10] | [12] | [13] | [14]

N#CN=C1SCCN1Cc1ccc(Cl)nc1
not listed: [2] | [4] | [15] | [16]
inactive: all other assays above

O=C(O)c1c(Cl)ccc2cc(Cl)cnc12
inactive: [1] | [5] | [6] | [7] | [8] | [9] | [10] | [11] | [12]

CC1(C)CON(Cc2ccccc2Cl)C1=O
not listed: [2] | [7] | [15] | [16] | [19]
inactive: all other assays above

Clc1cccc(C(Cl)(Cl)Cl)n1
not listed: [2] | [12] | [19]
inactive: all other assays above

Cc1nc(N(C)C)nc(OC(=O)N(C)C)c1C
inactive: [1] | [5] | [6] | [7] | [8] | [9] | [10] | [11] | [12] | [14]

O=P(O)(O)CCCl
not listed: [4] | [10] | [15] | [17]
inactive: all other assays above

COC(=O)NC(=S)Nc1ccccc1NC(=S)NC(=O)OC
active: [6] 47.7 µM | [9] 50.3 µM | [12] 52.6 µM
not listed: [3] | [4] | [13] | [17]
inactive: all other assays above

CN=C=S
not listed: [9] | [10] | [14] | [17]
inactive: all other assays above

Nc1cnn(-c2ccccc2)c(=O)c1Cl
not listed: [4] | [17] | [18]
inactive: all other assays above

CCCCOCN(C(=O)CCl)c1c(CC)cccc1CC
active: [4] 67.9 µM | [19] 66 µM
not listed: [17] | [18]
inactive: all other assays above

CCOc1nc(F)cc2nc(S(=O)(=O)Nc3c(Cl)cccc3Cl)nn12
not listed: [1] | [2] | [6] | [8] | [15] | [16] | [17]
inactive: all other assays above

COc1cc(OC)nc(NC(=O)NS(=O)(=O)c2ncccc2OCC(F)(F)F)n1
not listed: [2] | [16]
inactive: all other assays above

CNC(=O)Oc1cccc2ccccc12
not listed: [15]
inactive: all other assays above

COc1cc(Cl)c(OC)cc1Cl
not listed: [4] | [15] | [16] | [17] | [19]
inactive: all other assays above

COC(=O)c1c(C(F)F)nc(C(F)(F)F)c(C2=NCCS2)c1CC(C)C
not listed: [8] | [15] | [17]
inactive: all other assays above

CC(C)Nc1nc(Cl)nc(NC(C)C)n1
not listed: [4] | [15] | [16] | [17] | [18]
inactive: all other assays above

CCOP(=S)(OCC)Oc1nc(Cl)n(C(C)C)n1
active: [6] 37.4 µM | [7] 14.4 µM
not listed: [4] | [11] | [15] | [16] | [17]
inactive: all other assays above

COP(=O)(OC)O/C(C)=C/C(=O)N(C)C
not listed: [2] | [3] | [4] | [16] | [17]
inactive: all other assays above

CC(C)C1(C)N=C(c2ncccc2C(=O)O)NC1=O (centres undefined)
not listed: [14] | [15] | [17]
inactive: all other assays above

Cc1cnc(C2=NC(C)(C(C)C)C(=O)N2)c(C(=O)O)c1 (centres undefined)
not listed: [2] | [3] | [15] | [17] | [18] | [19]
inactive: all other assays above
